Bioassay records: PubChem, National Center for Advancing Translational Sciences (NCATS)
Only some compounds are listed: those with a hit (about 2.6% of all), similar ones and a draw of the others.
FLuc inh: blocks Photinus pyralis firefly luciferase activity. P08659. purified firefly luciferase, luminescence, 8 min. Potency, µM (titrated, usually from 57.1 µM), for the others: at the top dose activity change, negative = inhibition, actives largely listed as inhibitors. 2.2% of 72,000 active; note: nearly all actives have a fitted effect of over 40% in size
Target sequence (P08659 whole entry, looked up): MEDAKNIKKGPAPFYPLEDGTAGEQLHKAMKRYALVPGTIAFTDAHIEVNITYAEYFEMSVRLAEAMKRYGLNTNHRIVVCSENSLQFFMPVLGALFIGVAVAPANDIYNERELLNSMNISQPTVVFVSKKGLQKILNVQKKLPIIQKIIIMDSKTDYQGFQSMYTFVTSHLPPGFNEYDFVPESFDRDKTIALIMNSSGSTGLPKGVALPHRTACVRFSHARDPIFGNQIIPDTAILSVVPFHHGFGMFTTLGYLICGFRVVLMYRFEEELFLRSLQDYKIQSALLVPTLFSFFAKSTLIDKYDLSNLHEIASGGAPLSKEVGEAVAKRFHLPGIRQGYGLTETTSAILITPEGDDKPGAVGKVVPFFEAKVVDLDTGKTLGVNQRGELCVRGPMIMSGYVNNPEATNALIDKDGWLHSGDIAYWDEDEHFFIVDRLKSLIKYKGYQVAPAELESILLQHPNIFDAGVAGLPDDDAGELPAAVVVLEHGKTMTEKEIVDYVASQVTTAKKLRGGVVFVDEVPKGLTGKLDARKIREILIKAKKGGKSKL
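Firefly luciferase (PKLight detection mix) with 10 uM ATP in pH 7.2 imidazole buffer (KCl, MgCl2, Tween 20, BSA). Compounds tested across a concentration series (qHTS). Luminescence read after 8 min at ambient temperature.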
p53ts 39C kill: p53ts cell cytotoxicity, nonpermissive temperature; H1299-p53A138V viability at 39C, ATP luminescence, 24 h; Potency, µM (titrated, usually from 46.1 µM), without a hit: top-dose activity change, negative = cell killing, actives largely listed as cytotoxic; 1.5% of 130,000 active; AID 902; note: nearly all actives have a fitted effect of over 55% in size
p53ts 32C kill: kills p53ts cells at the permissive temperature; AID 924; Potency, µM (doses to about 46.1 µM), inactives show at the highest dose activity change, negative = cytotoxicity, usual class: cytotoxic; 0.93% of 130,000 active; H1299-p53A138V at 32C, ATP luminescence viability, 24 h;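 note: 0% = DMSO and -100% = full killing by reference compound; nearly all actives have a fitted effect of over 55% in size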
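Cells: H1299 p53ts (A138V), 600/well, pre-incubated 16–30 h at 37C. Cpd up to 46 uM, 24 h, 32C. Readout: ATPlite luminescence, 20 min RT. Normalization: DMSO vs tamoxifen 100 uM. AC50 by Hill equation.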
Numbers without * were called inactive; ? = inconclusive; · = no result given; ! = not confirmed by another sample; [ ] = dose if it differs, or a comment. Calls come from the whole dose curve; as a rule, active = well fitted curve in the direction sought with a large enough effect; inconclusive = small, poorly fitted or top-dose-only effect, or another doubt; inactive = no such curve, though single readings can be large; an effect the other way counts as inactive or inconclusive. Unless noted, % is set by controls: 0 for no effect and ±100 for the full control effect; potency is the fitted concentration of half-maximal effect.

SMILES | FLuc inh | p53ts 39C kill | p53ts 32C kill
CCCOC(=O)COc1cc(C)cc2oc(=O)c3c(c12)CCC3 | 0% | -2% | 1%
Cc1ccc2nc(N3CCN(C)CC3)[nH]c2c1 | -28% | -6% | -12%
CCCCCCCCCOc1ccc2[nH]cc(CCN)c2c1 | -1% | 32µM* | ?
O=C(Cn1c(=O)oc2cc(S(=O)(=O)N3CCCCCC3)ccc21)NCc1ccccc1Cl | · | 23% | 32%
CC(C)(C)[C@@]1(O)C[C@@H]2OC(=O)C[C@@]23C(=O)O[C@H]2OC(=O)[C@@H](O)[C@]231 | 1%[11.4 µM] | · | ·
CC(C)[C@@]1(NC(=O)[C@@H]2C[C@H]3c4cccc5[nH]cc(c45)C[C@@H]3N(C)C2)O[C@@]2(O)[C@H]3CCCN3C(=O)[C@H](Cc3ccccc3)N2C1=O | -3% | 32µM*! | ?
C[C@@]12CC[C@H]3[C@@H](CC=C4C[C@H](OS(=O)(=O)O)CC[C@]43C)[C@H]1CCC2=O | -1% | 7% | 17%
Cc1c([C@@H](C)[C@H]2NC[C@H](C)C[C@@H]2O)ccc2c1C[C@@H]1[C@H]2CC=C2C[C@@H](O)CC[C@@]21C | 5%[11.4 µM] | 11%[9.22 µM] | 5%[9.22 µM]
N[C@@H](CSC1c2ccccc2-c2ccccc21)C(=O)O | 2%[11.4 µM] | 3%[9.22 µM] | -4%[9.22 µM]
CN(C)C(=O)Oc1ccc(OC(=O)c2ccccc2)cc1 | 16µM* | 6% | -6%
COc1ccc2c3c1O[C@@H]1C(=O)CC[C@@]4(O)[C@@H](C2)N(CC2CC2)CC[C@]314 | 1% | 14% | 14%
CCCCCCn1c(O)c(C=NC2CCCCC2N)c(=O)[nH]c1=O (stereo unspecified) | 1.3µM* | 5µM* | 4µM*
COc1cc2c(cc1OC)[C@]13CC[N@+]4(C)CC5=CCO[C@H]6CC(=O)N2[C@@H]1[C@@H]6[C@@H]5C[C@]34O | 4%[11.4 µM] | 13%[9.22 µM] | 2%[9.22 µM]
CC(C)(C)NC[C@H](O)c1ccccc1Cl | 3% | -9% | -6%
Cc1nc(-c2ccc(-c3ccc(C(=O)N4CCc5cc6c(cc54)C4(CCN(C)CC4)CO6)cc3)c(C)c2)no1 | -21% | 10µM* | 16µM*
COc1cc2c(cc1OC)[C@]13CCN4CC5=CCO[C@@H]6CC(=O)N2[C@@H]1[C@H]6[C@@H]5C[C@H]43 | 0%[11.4 µM] | · | ·
COc1ccc(P2(=O)Nc3ccccc3N2)cc1 | 6.3µM* | ? | ?
CCCN1CC[C@@H]2c3cc(O)ccc3CC[C@H]21 | 0% | 4% | -3%
COc1ccc2[nH]cc(CCN)c2c1 | 1% | 6% | 8%
Cc1ccc(NC(=O)Nc2ccc3nc(N4CCN(C)CC4)cc(C)c3c2)cc1F | · | ? | 25µM*
CCCN1CCc2cccc3c2[C@@H]1Cc1ccc(O)c(O)c1-3 | -11% | ? | -24%
CC(C)[C@@]1(NC(=O)[C@H]2C[C@H]3c4cccc5[nH]cc(c45)C[C@@H]3N(C)C2)O[C@]2(O)[C@H]3CCCN3C(=O)[C@H](Cc3ccccc3)N2C1=O | -7% | · | ·
Cc1ccc(C(=O)Nc2c(C(=O)Nc3ccc(C)c(C)c3)sc3nc(C)cc(C)c23)cc1 | · | 6.3µM* | -24%
Cc1ccc2nc3c(cc2c1)CC1(C(=O)N(C)C(=O)N(C)C1=O)C1CCCCN31 (stereo unspecified) | 6.3µM* | ? | ?
CC(C)[C@@]1(NC(=O)[C@@H]2C=C3c4cccc5[nH]cc(c45)C[C@@H]3N(C)C2)O[C@]2(O)[C@H]3CCCN3C(=O)[C@H](Cc3ccccc3)N2C1=O | -8% | · | ·
SMILES | FLuc inh | p53ts 39C kill | p53ts 32C kill
CCCCn1c(O)c(C=NC2CCCCC2N)c(=O)[nH]c1=O (stereo unspecified) | 1% | -16% | -9%
CC[C@@H]1CN2CC[C@@H]1C[C@H]2[C@@H](O)c1ccnc2ccc(OC)cc12 | -3%[11.4 µM] | · | ·
CC(=O)c1ccc(NC(=O)c2sc3nc4c(cc3c2N)N2CCC4CC2)cc1 | · | -22% | ?
O=C(O)/C=C\c1ccc[c]([Sb](=[O])([OH])[OH])c1 | 2%[11.4 µM] | 11%[9.22 µM] | 9%[9.22 µM]
C[C@]12CC[C@@H]3[C@H](CCC4=CC(=O)CC[C@]43C)[C@]1(O)CC[C@@]2(O)C(=O)CO | 3%[11.4 µM] | 16%[9.22 µM] | 0%[9.22 µM]
O=C(O)[C@H]1[O][Sb][O][C@@H](C(=O)O)C1O (stereo partly specified) | -1%[11.4 µM] | 13%[9.22 µM] | 6%[9.22 µM]
O=C(O)C(C(=O)O)P(=S)(S)c1ccccc1 (stereo unspecified) | 1%[11.4 µM] | 6%[9.22 µM] | 7%[9.22 µM]
COc1ccc2c(c1OC)CN1CCc3cc4c(cc3[C@H]1C2)OCO4 | -4%[25.5 µM] | 5%[20.6 µM] | -1%[20.6 µM]
O=c1c2ccccc2nc(-c2ccco2)n1-c1ccccc1 | · | 12% | 2%
